The text below walks through data of PubChem BioAssay AID777 (Sanford-Burnham Center for Chemical Genomics, 2007).

Screen size: about 96,000 compounds; about 19,000 (20%) were called active.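 Rule for the calls: active = blocking of liver enzyme CYP2C9 beyond about 50% at 5 µM (limit read from the data); inactive = the rest.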 These entries were drawn from the full list.

The target of the test is Cytochrome P450 2C9 (Homo sapiens) (UniProt P11712). As to the kind of experiment: blockers of cytochrome P450 2C9 activity – biochemical, luminescence, ADME assay, primary screen (AID 777). To be noted: CYP2C9 Supersomes, luciferin-H conversion, at 5 µM, hits give high values.
Sequence of Cytochrome P450 2C9 (Homo sapiens) (P11712 whole entry, looked up): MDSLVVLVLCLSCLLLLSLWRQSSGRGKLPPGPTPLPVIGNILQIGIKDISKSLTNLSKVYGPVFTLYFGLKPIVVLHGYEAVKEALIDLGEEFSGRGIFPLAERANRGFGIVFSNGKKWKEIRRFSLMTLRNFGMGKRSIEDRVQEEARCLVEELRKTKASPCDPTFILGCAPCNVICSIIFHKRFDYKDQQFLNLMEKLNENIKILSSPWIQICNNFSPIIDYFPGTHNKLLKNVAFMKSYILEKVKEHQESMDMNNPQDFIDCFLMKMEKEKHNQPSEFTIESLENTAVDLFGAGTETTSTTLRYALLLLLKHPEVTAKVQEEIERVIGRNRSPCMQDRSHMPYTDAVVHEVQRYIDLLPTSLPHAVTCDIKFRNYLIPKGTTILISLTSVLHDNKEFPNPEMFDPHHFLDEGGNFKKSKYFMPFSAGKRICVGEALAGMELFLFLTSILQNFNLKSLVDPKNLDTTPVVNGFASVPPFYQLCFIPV
A word on the inhibition: it is the change of the read-out against control, counted positive when it falls. For `Cc1ccc(-c2csc(NC(=O)c3cccs3)n2)cc1`, the inhibition was 3.3% (inactive).

For `CCOC(=O)N1CCN(C(c2cccnc2)c2ccc3cccnc3c2O)CC1` (stereo not given), the inhibition was 32.6% (inactive). `CC(c1nnc(SCC(=O)Nc2sccc2C#N)n1-c1ccc(Cl)cc1)N(C)C` (stereo not given): the inhibition is 50.8% (active). On to `O=c1[nH]c(=O)n(Cc2ccco2)c2c1C(C(F)(F)F)(C(F)(F)F)N=C(c1ccco1)N2`, for which the inhibition was 1.8% (inactive). As to `CN(C)C(=O)c1cc(Br)ccc1Cl`, the inhibition was -6.9% (inactive). `Cc1cccc(NC(=O)c2sc3nc4c(c(-c5ccco5)c3c2N)CCC4)c1`: the inhibition is 17.9% (inactive). For `COc1ccc(C(=O)OCC(=O)NCC2CCCCC2)cc1S(=O)(=O)N1CCCc2ccccc21`, the inhibition is 9.6% (inactive). `CCCc1cc(=O)[nH]c(SCC(=O)OCc2ccccc2)n1`: the inhibition is 38.5% (inactive).

Regarding `CC(C)(C)c1ccc(C(=O)NNC(=O)Cc2ccccc2)cc1`, the inhibition was 6.1% (inactive).

With `CN(C)/C=C1/Nc2ccccc2C1=O`, the inhibition is -8.2% (inactive). As to `COc1cc(/C=C(\C#N)c2nc3c(s2)CC(C)CC3)ccc1O` (stereo not given), the inhibition is -74.5% (inactive).

For the molecule `CCOc1cc(/C=C2/N=C(c3ccc(C(C)(C)C)cc3)OC2=O)cc(Cl)c1OS(C)(=O)=O`, the inhibition is 30.3% (inactive). Turning to `CC(C)C(c1nnnn1Cc1ccccc1)N1CCC(C(N)=O)CC1` (stereo not given), the inhibition was 10.7% (inactive). `COc1ccccc1N1CCN(C(=O)CN(Cc2ccc(Cl)cc2)S(C)(=O)=O)CC1`: the inhibition was 41.4% (inactive). As to `O=C(NCCCNCc1ccccc1)c1ccc(/C=N/O)nc1`, the inhibition is -11.5% (inactive). `O=C(c1ccc(-n2cnnn2)cc1)N1CCN(C(c2ccccc2)c2ccccc2)CC1`: the inhibition was 83.4% (active). As to `CCOC(=O)c1c(NC(C)=O)sc2c(O)c(Br)ccc12`, the inhibition was 55% (active). As for `O=C(CCCOc1ccccc1)Nc1cccc(C(=O)O)c1`, the inhibition was 9.5% (inactive). Regarding `CC(C)OC(=O)C(C#N)c1nc2ccccc2nc1N1CCN(Cc2ccccc2)CC1` (stereo not given), the inhibition was 62.6% (active).

In the case of `O=S(=O)(NCc1cccnc1)c1ccc(Br)s1`, the inhibition was 14.7% (inactive). Consider `N#Cc1nc(COc2ccc(-c3ccccc3)cc2)oc1NCc1cccnc1`, for which the inhibition is 70.7% (active). For the molecule `COc1ccc(CCN(C)C(=O)C2CCCN(Cc3ccc(OC)c(OC)c3)C2)cc1OC` (stereo not given), the inhibition is 27.1% (inactive). Regarding `CCOC(=O)N1CC=C2C(C#N)=C(N)C(C#N)(C#N)[C@H](c3cccs3)[C@H]2C1`, the inhibition is 11.7% (inactive). As for `COc1nc(N=C(N)N)nc2c(C)cccc12`, the inhibition was -9.5% (inactive). In the case of `COc1ccc(S(=O)(=O)N2CCCC(C(=O)Nc3ccc(NC(=O)c4ccccn4)cc3)C2)cc1` (stereo not given), the inhibition was -18.5% (inactive). Turning to `CCOc1cc2c(cc1OCC)C(C(=O)O)C(c1ccc(OC)c(O)c1)N(C)C2=O` (stereo not given), the inhibition was -10% (inactive). With `COc1ccc(C2CC(c3ccc(C)cc3)Nc3nc(N)nn32)cc1` (stereo not given) the figure was 27.3% (inactive). For `Cc1ccc(CNC(=O)COc2ccc(S(=O)(=O)NC(C)C)cc2)cc1`, the inhibition is 52.7% (active). `O=[N+]([O-])c1ccccc1/C=N/n1c(COc2ccccc2)n[nH]c1=S`: the inhibition was 8.7% (inactive). With `Cc1ccc(CN2C(=O)CCC2C(=O)NCCCN2CCCCC2C)cc1` (stereo not given) the figure was 0% (inactive). On to `Cc1ccc2c(CSc3nncs3)cc(=O)oc2c1`, for which the inhibition was 67% (active). For `CCn1c(SCC(=O)Nc2nc(C)cs2)nnc1C(C)NC(=O)c1ccccc1` (stereo not given) the value was 21.2% (inactive); for `CC(C)C(=O)Nc1ccc2c(c1)oc1ccccc12`, 1.8% (inactive); for `CN(C)CCCNc1c2c(c(C#N)c3nc4ccccc4n13)CCC2`, 7.3% (inactive). For `CN(C)/C=C1\C=C(c2ccccc2)OC1=O`, the inhibition is -1.5% (inactive). In the case of `CCOC(=O)c1c(NC(=O)/C=C/c2ccco2)sc(C)c1C`, the inhibition is -4% (inactive). Take `O=c1cc(O)nc(SCc2ccccc2Cl)[nH]1`: the inhibition was 37% (inactive).

Regarding `O=C(OCC#CCSc1nnc(-c2ccncc2)o1)c1sc2ccccc2c1Cl`, the inhibition is 30.1% (inactive). Take `CCC(C)(NC(=O)c1ccccn1)C(=O)NC1CCCCC1` (stereo not given): the inhibition is 12.3% (inactive). In the case of `N#Cc1nc(Cc2ccccc2)oc1NCCc1ccccc1`, the inhibition is 39.2% (inactive). Turning to `CC(c1ccco1)N(C(=O)Nc1ccccc1)C1CCCCC1` (stereo not given), the inhibition is 81.3% (active). On to `CCOCCCNC(=O)C(NC(=O)c1ccc(=O)[nH]c1)c1ccc(Cl)cc1` (stereo not given), for which the inhibition is 2.5% (inactive). For `COc1ccc(Oc2c(Cl)cnn(-c3ccccc3)c2=O)cc1` the value was 18.9% (inactive). With `Cc1ccccc1C(=O)N1CCC(C(=O)Nc2ccc(S(=O)(=O)N(C)C(C)C)cc2)CC1` the figure was 61.2% (active); with `C#CCN1CC(C)/C(=N/O)CC1C` (stereo not given), -28.8% (inactive). Turning to `CCCC(=O)Nc1ccc2c(c1)nc1n2CCSC1`, the inhibition is 3.2% (inactive). In the case of `CSc1nc(-c2ccco2)nn1C(=O)CCc1ccccc1`, the inhibition was -12.3% (inactive).

Take `CCCCCOC(=O)c1ccc(N2C(=O)C3C4C=CC(C4)C3C2=O)cc1` (stereo not given): the inhibition is 46.3% (inactive).

`O=C(Nc1ccc2c(c1)OCCO2)C(c1ccc(F)cc1)N1CCCCC1` (stereo not given): the inhibition is 67.1% (active). On to `N#Cc1ccccc1-n1c(N)c(C(=O)N2CCCC2)sc1=S`, for which the inhibition was 69.3% (active).

`Cc1ccc(S(=O)(=O)/N=C(\CN2CCOCC2)N2CCOCC2)cc1`: the inhibition is 7.1% (inactive). Take `COc1cc(NS(=O)(=O)c2ccc(N=Cc3c(C)[nH]n(-c4ccccc4)c3=O)cc2)nc(OC)n1`: the inhibition is -9.3% (inactive). On to `COc1ccc(C(C)=O)cc1CN1C(=O)NC2(CCCCC2C)C1=O` (stereo not given), for which the inhibition is 9.5% (inactive). With `CCOc1cc(CO)ccc1OCC(=O)N1CCCCC1` the figure was -19.8% (inactive); with `Cc1ccc(Cn2ccc(NC(=O)C3C4CCC(C4)C3C(=O)O)n2)cc1` (stereo not given), 13% (inactive); with `COc1ccc(Br)cc1S(=O)(=O)N1CCN=C1C`, -27.3% (inactive). In the case of `Cc1cc(Cl)c(S(=O)(=O)NCC2CCCO2)cc1OCC(N)=O` (stereo not given), the inhibition is -10.7% (inactive). Consider `CC(C)c1ccc(OCC(O)Cn2cnc3ccccc32)cc1` (stereo not given), for which the inhibition was 8.1% (inactive).

As to `O=C(/C=C/c1cccs1)c1cc(Cl)ccc1OC(=O)N1CCOCC1`, the inhibition was 28.1% (inactive). For `Cn1cccc1C(=O)Nc1nccs1`, the inhibition was 2.9% (inactive). Turning to `CS(=O)(=O)N(Cc1ccc(Cl)cc1)c1ccc(C(=O)NCCSCc2ccco2)cc1`, the inhibition was 74.1% (active).

`Cc1cccc(NC(=O)COc2ccc(Br)cc2C)n1`: the inhibition is -11% (inactive). Consider `COc1ccc(CC(NC(C)=O)C(=O)NC2CCN(C(=O)Nc3ccc(C#N)cc3)CC2)cc1OC` (stereo not given), for which the inhibition was 9.3% (inactive). As for `C#CCNc1nc(C(C)C)nc2c1nnn2Cc1ccccc1F`, the inhibition was 40.2% (inactive). Take `CNC(=O)c1nnn(-c2ccccc2)c1C(=O)NC`: the inhibition is -7.1% (inactive). For the molecule `O=C(O)CSCC(=O)Nc1cccc(C(F)(F)F)c1`, the inhibition is 18.9% (inactive). `Cc1cc(Nc2ccccc2)nc(N)n1`: the inhibition was -6.6% (inactive).

In the case of `CC(=NCc1ccc2c(c1)OCO2)C1=C(O)c2ccccc2C1=O`, the inhibition was 28.1% (inactive). Turning to `N#CC(=C1CCCC1)c1nc(-c2ccc(Cl)cc2)cs1`, the inhibition was -6.8% (inactive). For `CC(C)CCNc1nc(N2CCCC2)c2c(c1C#N)CCN(C)C2`, the inhibition was 69.7% (active). On to `COC(=O)c1ccc(C(=O)Nc2cc(Cl)ccc2Cl)cc1NC(=O)c1ccccc1C`, for which the inhibition is -13.7% (inactive). With `CC(=O)Nc1ccc(NC(=O)c2sc3nc4c(c(-c5ccc(C)cc5)c3c2N)CCC4)cc1` the figure was -4.6% (inactive); with `CC1CN(C2CCCCC2)c2nc3c(c(=O)n(C)c(=O)n3C)n2C1` (stereo not given), 82.2% (active); with `O=C(Nc1ccc(-c2nnc(-c3ccccc3)o2)cc1)C1CCCO1` (stereo not given), -11.1% (inactive).

Turning to `CC(C)Cc1ccc(S(=O)(=O)N2CCN(C(=O)c3ccco3)CC2)cc1`, the inhibition is 17% (inactive). With `OCCCN1c2ccccc2Nc2nnc(-c3ccccc3)cc21` the figure was 46.3% (inactive); with `CCCCSc1[nH]c(=O)c(C(=O)OCC)cc1C#N`, 19.4% (inactive). Regarding `CC(=O)Nc1cccc(Oc2cc(C#N)c(C#N)cc2N2CCOCC2)c1`, the inhibition was 61.5% (active). For `CCC(C)Sc1nnc(-c2c[nH]c3ccccc23)n1CCOC` (stereo not given) the value was -4.5% (inactive). As to `COc1ccccc1N1CCN(Cc2nnnn2CCc2ccccc2)CC1`, the inhibition is 75% (active). With `COCCCNC(=O)Cn1cc(C(=O)C2CC2)c2ccccc21`, the inhibition is 11.2% (inactive). `CCN(CC)S(=O)(=O)c1ccc(N2CCOCC2)c(C(=O)O)c1`: the inhibition was 19.3% (inactive). As for `COCCCNC(=O)C1CC(=O)N(CCc2ccccc2)C1` (stereo not given), the inhibition was -3.7% (inactive). For the molecule `COc1cccc(-c2cnc(OC(C)(C)C)nc2OC(C)(C)C)c1`, the inhibition is 6.8% (inactive). In the case of `CC1(C)CC(=O)C=C(NCCN2CCNCC2)C1`, the inhibition is -8.1% (inactive). Take `CC(C)C(=O)N1CCN(CCN=CC2=C(O)CC(c3ccco3)CC2=O)CC1` (stereo not given): the inhibition was -7.6% (inactive). With `COC(=O)[C@H](CCSC)NC(=O)Nc1ccc(OC)cc1`, the inhibition was 7.5% (inactive). `Cc1cc2nc(C)n(CCCNC(=O)Nc3ccccc3)c2cc1C`: the inhibition was 44.6% (inactive). For the molecule `CCCCC(=O)N(c1ccc(OC)cc1)C1C=CS(=O)(=O)C1` (stereo not given), the inhibition is 25.7% (inactive). With `COC(=O)CCNc1ccc2c(c1)OCCO2`, the inhibition is -2.2% (inactive). On to `O=C(c1ccccc1)c1cccn1CC(=O)N1CCN(c2ccc(F)cc2)CC1`, for which the inhibition is -62.9% (inactive). With `COc1ccc(CCn2nnnc2C(c2ccccc2)N2CCN(C)CC2)cc1OC` (stereo not given), the inhibition is -6% (inactive). In the case of `Cc1ccc(NC(=O)c2cc(-c3ccc(C)o3)nc3ccccc23)nc1`, the inhibition is 3.2% (inactive). For `CCOC(=O)c1cccc(NC(=O)CCn2nnc3ccccc32)c1` the value was 53.3% (active); for `COCCNC(=O)C(c1ccc(C)o1)N(Cc1cccs1)C(=O)c1snc(C(N)=O)c1N` (stereo not given), 3.7% (inactive). With `CCC(=NC1CC(C)(C)NC(C)(C)C1)C1=C(O)CC(C)(C)CC1=O` the figure was 13.4% (inactive). With `O=C(NC1CCC(O)CC1)c1ccc(S(=O)(=O)NCc2ccco2)cc1` (stereo not given), the inhibition was 5% (inactive). `Cc1ccc(C)c(NS(=O)(=O)c2cc(Br)cnc2N)c1`: the inhibition is 63.5% (active).

With `C=CCn1c(CC(=O)Nc2cccc(OC)c2)nnc1SCC(=O)NC1CCCCC1`, the inhibition was 10% (inactive).

For the molecule `Oc1ccc(Cl)cc1/C=N/c1nc2ccccc2[nH]1`, the inhibition was -15.4% (inactive).
